Bfl-1 Bim block: inhibitors of Bim binding to Bfl-1, primary screen, biochemical, multiplexed, bead-based flow cytometry; Bim-Bfl-1 binding inhibition; 190,000 compounds, 0.12% hits; Bcl-2-related protein A1 (Homo sapiens), Q16548; AID 1008, 2008; inhibition, % at 10 µM
Bim-Bcl-2: inhibitors of Bim-Bcl-2 binding, primary screen, biochemical, multiplexed, human Bcl-2 family; Apoptosis regulator Bcl-2 (Homo sapiens), P10415; Bead-based flow cytometry, Bim peptide-Bcl-2 binding; inhibition, % at 10 µM; 190,000 compounds, 0.06% hits; AID 950, 2007; in the data active = inhibition above about 40%
Target sequence (P10415 whole entry, looked up): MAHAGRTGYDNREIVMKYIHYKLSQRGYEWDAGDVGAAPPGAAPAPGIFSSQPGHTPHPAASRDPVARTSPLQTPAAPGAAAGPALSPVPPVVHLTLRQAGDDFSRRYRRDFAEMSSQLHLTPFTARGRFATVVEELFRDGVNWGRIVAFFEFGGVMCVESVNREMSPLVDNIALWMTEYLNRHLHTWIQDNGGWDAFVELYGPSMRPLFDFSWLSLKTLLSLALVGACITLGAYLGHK
Bim-Bcl-W: inhibitors of Bim binding to Bcl-W, primary screen, biochemical, multiplexed, bead-based flow cytometry | Bim peptide-Bcl-W binding | inhibition, % at 10 µM | 190,000 compounds, 0.02% hits;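 also: higher means less fluorescent Bim peptide bound to Bcl-W beads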
Bim-Bcl-B: inhibitors of Bim-Bcl-B binding, primary screen, biochemical, multiplexed, human Bcl-2 family | bead-based flow cytometry, Bim peptide-Bcl-B binding | 190,000 compounds, 0.073% hits | inhibition, % at 10 µM | Bcl-2-like protein 10 (Homo sapiens), Q9HD36
BCLXL inh: inhibitors of human Bcl-xL, primary screen, biochemical, fluorescence polarization, HTS. 320,000 compounds, 0.7% hits. AID 2129, 2009. Bcl-2-like protein 1 (Homo sapiens), Q07817. GST-Bcl-xL / FITC-Bim BH3 peptide fluorescence polarization. inhibition, % at 10.9 µM;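 active = inhibition above the mean of all tested compounds plus 3 SD, cutoff set per campaign, cut at about 30% in these data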;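 also: inhibitors lower millipolarization by displacing the labeled peptide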
Bim-Bcl-XL: inhibitors of Bim-Bcl-XL binding, primary screen, biochemical, multiplexed, bead flow cytometry, human Bcl-XL; 190,000 compounds, 0.04% hits; Bcl-2-like protein 1 (Homo sapiens), Q07817; Bim peptide-Bcl-XL binding, fluorescence; inhibition, % at 10 µM
Bim-BclXL dose: Bim-Bcl-XL interaction inhibitors, hit retest, confirmation, biochemical, dose response, multiplexed, HTS hits. shares compounds with Bfl-1 Bim block. bead-based flow cytometry, Bim-Bcl-XL binding. inhibition of binding at 100 µM. 40 tested, under 10 active. AID 2084, 2009; call rule not given here
Numbers stand for hits; – = inactive; · = no result shown. Compounds with a hit are over-represented: about 0.81% of the library has one in this group of screens. Rule as the data show it, unless noted: active = inhibition above about 40%.

SMILES	Bfl-1 Bim block	Bim-Bcl-2	Bim-Bcl-W	Bim-Bcl-B	BCLXL inh	Bim-Bcl-XL	others
CC(C)n1c(O)c(C=NCc2ccccc2)c(=O)[nH]c1=S	·	·	·	·	–	·
O=c1[nH]c(=S)n(-c2ccc(Cl)cc2)c(O)c1C=Nc1ccc(N2CCOCC2)cc1	–	–	–	–	166	–
COc1ccc(N2C(=O)NC(=O)/C(=C\c3cn(C)c4ccccc34)C2=O)cc1	·	·	·	·	34	·
O=C(c1ccc2c(c1)OCO2)C1CCCN(CC2CCCCC2)C1 (stereo not drawn)	–	–	–	–	–	–
CCOC(=O)[C@@]1(C#N)[C@@H]2C=CC(C(N)=O)=CN2[C@@H](C(N)=O)[C@@H]1c1cccc(Cl)c1	–	–	–	–	38	–
COc1ccc2[nH]c(C)c(CCNCc3cccnc3)c2c1	·	·	·	·	42	·
O=c1[nH]c(=O)n(Cc2ccccc2Cl)c(O)c1/C=C1/C=CC=N1	–	–	–	–	–	–
COC(=O)Cn1cc(/C=C2\C(=O)NC(=O)N(c3ccc(OC)cc3)C2=O)c2ccccc21	·	·	·	·	–	·
c1ccc2nc(OCCN3CC3)ccc2c1	·	·	·	·	–	·
OCC(Cl)CCl (stereo not drawn)	·	·	·	·	–	·
O=c1[nH]c(=O)n(C2CCCCC2)c(O)c1C=Nc1ccc(N2CCOCC2)cc1	–	–	–	–	–	–
COC(=O)C1C2c3ccccc3OC1(C)N=c1s/c(=C/c3cnn(C)c3C)c(=O)n12 (stereo not drawn)	–	–	–	73	–	–
CC1N(O)C2CCCCCC2N1O (stereo not drawn)	–	–	–	–	–	–
C=C1[C@H]2CC[C@H]3[C@]4(C)C[C@H](O[C@H]5O[C@H](CO)[C@@H](OS(=O)(=O)O)[C@H](OS(=O)(=O)O)[C@H]5OC(=O)CC(C)C)C[C@@H](C(=O)O)[C@H]4CC[C@]3(C2)[C@H]1O	·	·	·	·	–	·
O=C1NC(=S)N(c2ccccc2)C(=O)/C1=C/c1ccco1	·	·	·	·	47	·
C=C(C)[C@@H]1C2C(=O)O[C@H]1[C@H]1OC(=O)[C@@]34OC3C[C@]2(O)[C@@]14C (stereo partly drawn)	·	·	·	·	–	·
CC(=O)C1C2c3ccccc3OC1(C)N=c1s/c(=C/c3cnn(C)c3)c(=O)n12 (stereo not drawn)	–	–	–	–	–	–
O=C1NC(=O)C2(Cc3c(nc4ccccn4c3=O)N3CCCCCC32)C(=O)N1Cc1ccccc1 (stereo not drawn)	–	–	–	59	–	–	Bim-BclXL dose=–
Cc1ccc(-c2nc3ccccc3c(=O)n2-c2cccc(O)c2)cc1	–	–	–	–	31	–
Cc1ccc(-c2nc(N3CCOCC3)s[n+]2-c2ccccc2)cc1	53	–	–	–	–	–
